# Data published in PubChem BioAssay AID1159580 (chemical genetic matrix, 2015).
# Several values for one entry are separate records, joined by “and”; a condition that tells them apart may be missing. Identical values can stand only once. About 2,000 (36%) of roughly 5,500 compounds were called active. Another 18% or so got no clear call; they are omitted. Cut-off read from the data, not from the text of the source: active = normalized growth mostly below about 0.91 (no sharp cut-off); inconclusive = no clear call, values can overlap the other calls; inactive = mostly above about 0.92. This is one part of the list.
# Assay: chemical genetic growth profiling, strain panel (AID 1159580);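 note: tested at 20 µM; growth read once vehicle control cultures reached saturation at 30 °C; 1 = growth at the plate median or of vehicle wells; lower values mean less growth of the strain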
# Conditions: growth OD
smiles,measurement,setting,value
O=c1c(O)c(-c2ccc(O)c(O)c2)oc2cc(O)cc(O)c12,normalized growth,"S. cerevisiae deletion strains, locus YKL009W, strain mrt4, active compounds read low",1.01 (inactive)
same,normalized growth,"S. cerevisiae deletion strains, locus YKL068W, active compounds read low",1.03 (inactive)
same,normalized growth,"S. cerevisiae deletion strains, locus YKL085W, strain MDH1 (second series), active compounds read low",1.06 (inactive)
same,normalized growth,"S. cerevisiae deletion strains, locus YKL085W, strain MDH1, active compounds read low",1.06 (inactive)
same,normalized growth,"S. cerevisiae deletion strains, locus YKL160W, strain elf1, active compounds read low",0.87 (active)
same,normalized growth,"S. cerevisiae deletion strains, locus YKL190W, strain CNB1, active compounds read low",0.97 (inactive)
same,normalized growth,"S. cerevisiae deletion strains, locus YKR001C, strain vps1, active compounds read low",0.94 (inactive)
same,normalized growth,"S. cerevisiae deletion strains, locus YKR026C, strain gcn3, active compounds read low",1 (inactive)
same,normalized growth,"S. cerevisiae deletion strains, locus YKR091W, strain srl3, active compounds read low",0.979 (inactive)
same,normalized growth,"S. cerevisiae deletion strains, locus YLL001W, strain dnm1, active compounds read low",0.941 (inactive)
same,normalized growth,"S. cerevisiae deletion strains, locus YLL026W, active compounds read low",0.982 (inactive)
same,normalized growth,"S. cerevisiae deletion strains, locus YLL041C, strain sdh2, active compounds read low",0.979 (inactive)
same,normalized growth,"S. cerevisiae deletion strains, locus YLR027C, strain aat2, active compounds read low",0.893 (active)
same,normalized growth,"S. cerevisiae deletion strains, locus YLR039C, strain RIC1, active compounds read low",0.872 (inactive)
same,normalized growth,"S. cerevisiae deletion strains, locus YLR058C, strain SHM2, active compounds read low",0.937 (inactive)
same,normalized growth,"S. cerevisiae deletion strains, locus YLR102C, strain apc9, active compounds read low",1.04 (inactive)
same,normalized growth,"S. cerevisiae deletion strains, locus YLR113W, strain HOG1, active compounds read low",0.98 (inactive)
same,normalized growth,"S. cerevisiae deletion strains, locus YLR221C, strain rsa3, active compounds read low",0.906 (active)
same,normalized growth,"S. cerevisiae deletion strains, locus YLR258W, strain gsy2, active compounds read low",0.878 (active)
same,normalized growth,"S. cerevisiae deletion strains, locus YLR262C, strain YPT6 (second series), active compounds read low",0.779 (active)
same,normalized growth,"S. cerevisiae deletion strains, locus YLR262C, strain YPT6, active compounds read low",0.982 (inactive)
same,normalized growth,"S. cerevisiae deletion strains, locus YLR268W, strain sec22, active compounds read low",0.924 (inactive)
same,normalized growth,"S. cerevisiae deletion strains, locus YLR320W, strain mms22, active compounds read low",0.869 (active)
same,normalized growth,"S. cerevisiae deletion strains, locus YLR330W, strain CHS5, active compounds read low",0.991 (inactive)
same,normalized growth,"S. cerevisiae deletion strains, locus YLR342W, strain FKS1 (second series), active compounds read low",0.719 (active)
same,normalized growth,"S. cerevisiae deletion strains, locus YLR342W, strain FKS1, active compounds read low",0.8 (active)
same,normalized growth,"S. cerevisiae deletion strains, locus YLR357W, strain rsc2, active compounds read low",0.713 (active)
same,normalized growth,"S. cerevisiae deletion strains, locus YLR370C, strain arc18, active compounds read low",0.859 (active)
same,normalized growth,"S. cerevisiae deletion strains, locus YLR371W, strain rom2, active compounds read low",0.969 (inactive)
same,normalized growth,"S. cerevisiae deletion strains, locus YLR384C, strain iki3, active compounds read low",0.951 (inactive)
same,normalized growth,"S. cerevisiae deletion strains, locus YLR418C, strain cdc73, active compounds read low",0.775 (active)
same,normalized growth,"S. cerevisiae deletion strains, locus YML016C, strain PPZ1, active compounds read low",0.961 (inactive)
same,normalized growth,"S. cerevisiae deletion strains, locus YML032C, strain rad52, active compounds read low",1.04 (inactive)
same,normalized growth,"S. cerevisiae deletion strains, locus YML120C, strain ndi1, active compounds read low",0.98 (inactive)
same,normalized growth,"S. cerevisiae deletion strains, locus YML124C, strain tub3, active compounds read low",1.03 (inactive)
same,normalized growth,"S. cerevisiae deletion strains, locus YMR058W, strain fet3, active compounds read low",0.882 (active)
same,normalized growth,"S. cerevisiae deletion strains, locus YMR078C, strain ctf18, active compounds read low",1.03 (inactive)
same,normalized growth,"S. cerevisiae deletion strains, locus YMR125W, strain sto1, active compounds read low",1.02 (inactive)
same,normalized growth,"S. cerevisiae deletion strains, locus YMR129W, active compounds read low",0.955 (inactive)
same,normalized growth,"S. cerevisiae deletion strains, locus YMR205C, strain PFK2, active compounds read low",0.929 (inactive)
same,normalized growth,"S. cerevisiae deletion strains, locus YMR223W, strain ubp8, active compounds read low",0.928 (inactive)
same,normalized growth,"S. cerevisiae deletion strains, locus YMR231W, strain pep5, active compounds read low",0.953 (inactive)
same,normalized growth,"S. cerevisiae deletion strains, locus YMR263W, strain SAP30, active compounds read low",0.906 (inactive)
same,normalized growth,"S. cerevisiae deletion strains, locus YMR307W, strain GAS1, active compounds read low",0.683 (inactive) and 1 (inactive)
same,normalized growth,"S. cerevisiae deletion strains, locus YNL067W, strain RPL9B, active compounds read low",0.913 (inactive)
same,normalized growth,"S. cerevisiae deletion strains, locus YNL071W, strain lat1, active compounds read low",0.848 (active)
same,normalized growth,"S. cerevisiae deletion strains, locus YNL128W, strain TEP1, active compounds read low",0.964 (inactive) and 0.995 (inactive)
same,normalized growth,"S. cerevisiae deletion strains, locus YNL153C, strain GIM3, active compounds read low",0.875 (inactive) and 0.922 (inactive)
same,normalized growth,"S. cerevisiae deletion strains, locus YNL175C, strain NOP13, active compounds read low",1.01 (inactive)
same,normalized growth,"S. cerevisiae deletion strains, locus YNL183C, strain NPR1, active compounds read low",0.928 (inactive)
same,normalized growth,"S. cerevisiae deletion strains, locus YNL197C, strain WHI3, active compounds read low",1.01 (inactive)
same,normalized growth,"S. cerevisiae deletion strains, locus YNL209W, strain ssb2, active compounds read low",0.636 (active)
same,normalized growth,"S. cerevisiae deletion strains, locus YNL224C, strain SQS1, active compounds read low",1.02 (inactive)
same,normalized growth,"S. cerevisiae deletion strains, locus YNL233W, strain BNI4, active compounds read low",0.859 (active)
same,normalized growth,"S. cerevisiae deletion strains, locus YNL248C, strain rpa49, active compounds read low",0.948 (inactive)
same,normalized growth,"S. cerevisiae deletion strains, locus YNL250W, strain rad50, active compounds read low",1.02 (inactive)
same,normalized growth,"S. cerevisiae deletion strains, locus YNL271C, strain bni1, active compounds read low",1.02 (inactive)
same,normalized growth,"S. cerevisiae deletion strains, locus YNL298W, strain CLA4, active compounds read low",1.01 (inactive)
same,normalized growth,"S. cerevisiae deletion strains, locus YNL307C, strain MCK1, active compounds read low",0.948 (inactive)
same,normalized growth,"S. cerevisiae deletion strains, locus YNL322C, strain KRE1 (second series), active compounds read low",0.941 (inactive)
same,normalized growth,"S. cerevisiae deletion strains, locus YNL322C, strain KRE1, active compounds read low",0.929 (inactive)
same,normalized growth,"S. cerevisiae deletion strains, locus YNR049C, strain mso1, active compounds read low",0.967 (inactive)
same,normalized growth,"S. cerevisiae deletion strains, locus YNR052C, strain pop2, active compounds read low",1 (inactive)
same,normalized growth,"S. cerevisiae deletion strains, locus YOL006C, strain TOP1, active compounds read low",0.616 (inactive)
same,normalized growth,"S. cerevisiae deletion strains, locus YOL012C, strain htz1",0.39 (inactive)
same,normalized growth,"S. cerevisiae deletion strains, locus YOL147C, strain pex11, active compounds read low",1.03 (inactive)
same,normalized growth,"S. cerevisiae deletion strains, locus YOR001W, strain rrp6, active compounds read low",0.925 (inactive)
same,normalized growth,"S. cerevisiae deletion strains, locus YOR061W, strain CKA2, active compounds read low",0.939 (inactive)
same,normalized growth,"S. cerevisiae deletion strains, locus YOR069W, strain VPS5, active compounds read low",0.974 (inactive)
same,normalized growth,"S. cerevisiae deletion strains, locus YOR070C, strain gyp1, active compounds read low",0.885 (active)
same,normalized growth,"S. cerevisiae deletion strains, locus YOR080W, strain dia2, active compounds read low",0.925 (inactive)
same,normalized growth,"S. cerevisiae deletion strains, locus YOR083W, strain WHI5 (second series), active compounds read low",0.994 (inactive)
same,normalized growth,"S. cerevisiae deletion strains, locus YOR083W, strain WHI5, active compounds read low",0.808 (active)
same,normalized growth,"S. cerevisiae deletion strains, locus YOR106W, strain vam3, active compounds read low",0.653 (active)
same,normalized growth,"S. cerevisiae deletion strains, locus YOR136W, strain idh2, active compounds read low",1.01 (inactive)
same,normalized growth,"S. cerevisiae deletion strains, locus YOR144C, strain elg1, active compounds read low",1.03 (inactive)
same,normalized growth,"S. cerevisiae deletion strains, locus YOR184W, strain ser1, active compounds read low",0.92 (inactive)
same,normalized growth,"S. cerevisiae deletion strains, locus YOR231W, strain MKK1, active compounds read low",0.991 (inactive)
same,normalized growth,"S. cerevisiae deletion strains, locus YOR265W, strain rbl2, active compounds read low",0.963 (inactive)
same,normalized growth,"S. cerevisiae deletion strains, locus YOR270C, strain vph1, active compounds read low",0.749 (active)
same,normalized growth,"S. cerevisiae deletion strains, locus YOR290C, strain snf2, active compounds read low",0.888 (inactive)
same,normalized growth,"S. cerevisiae deletion strains, locus YOR316C, strain cot1, active compounds read low",1.04 (inactive)
same,normalized growth,"S. cerevisiae deletion strains, locus YPL051W, strain arl3, active compounds read low",0.814 (active)
same,normalized growth,"S. cerevisiae deletion strains, locus YPL055C, strain LGE1, active compounds read low",0.86 (inactive) and 1 (inactive)
same,normalized growth,"S. cerevisiae deletion strains, locus YPL078C, strain atp4, active compounds read low",0.927 (inactive)
same,normalized growth,"S. cerevisiae deletion strains, locus YPL106C, strain sse1, active compounds read low",0.783 (active)
same,normalized growth,"S. cerevisiae deletion strains, locus YPL240C, strain hsp82, active compounds read low",0.936 (inactive)
same,normalized growth,"S. cerevisiae deletion strains, locus YPL241C, strain CIN2, active compounds read low",0.987 (inactive)
same,normalized growth,"S. cerevisiae deletion strains, locus YPL256C, strain CLN2, active compounds read low",0.982 (inactive)
same,normalized growth,"S. cerevisiae deletion strains, locus YPR119W, strain clb2, active compounds read low",1.05 (inactive)
same,normalized growth,"S. cerevisiae deletion strains, locus YPR141C, strain kar3, active compounds read low",1.01 (inactive)
same,normalized growth,"S. cerevisiae deletion strains, locus YPR163C, strain tif3, active compounds read low",1.03 (inactive)
same,normalized growth,"S. cerevisiae deletion strains, locus YPR167C, strain met16, active compounds read low",1.02 (inactive)
same,normalized growth,"S. cerevisiae deletion strains, strain wtn01, active compounds read low",0.931 (inactive)
same,normalized growth,"S. cerevisiae strains, strain wild type, active compounds read low",0.912 (inactive)
